Tau fibril FP = tau fibrillization inhibition (FP); P10636; K18 P301L tau heparin fibrillization, Alexa594 FP, 6 h; Potency, µM (highest dose often 57.7 µM), inactives show at the highest dose activity, negative = inhibition, most hits filed as inhibitors; hit rate 0.39% among 280,000; AID 1468; also: nearly all actives have a fitted effect of over 55% in size
Target sequence (P10636 561-689 P618L limits assumed): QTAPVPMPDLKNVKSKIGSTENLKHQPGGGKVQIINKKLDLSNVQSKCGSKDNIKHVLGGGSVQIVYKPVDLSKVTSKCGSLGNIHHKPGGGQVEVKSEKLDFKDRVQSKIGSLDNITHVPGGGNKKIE
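Recombinant K18 P301L […], labeled with Alexa 594 at 0.24 uM over 15 uM unlabeled; heparin inducer 20 uM final; 37 C, 6 hr; FP endpoint.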
Tau fluor cs = counter-screen for tau fibril formation inhibitors. tau K18 P301L Alexa594 fluorescence, heparin fibrillization. Potency, µM (highest dose often 57.7 µM), without a hit: at the top dose activity change, negative = decrease. hit rate 0.93% among 280,000; also: nearly all actives have a fitted effect of over 55% in size
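Human tau K18 P301L (15 uM unlabeled, 0.24 uM Alexa 594-labeled) in 100 mM sodium acetate pH 7 with 20 uM heparin, 6 hr at 37 C. ThT 30 uM added, 1 hr ambient; Alexa 594 FP and total fluorescence read at 555/632 nm.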
KinaseGlo FLuc = counter-screen: inhibitors of Kinase-Glo firefly luciferase; Q27757; Kinase-Glo luciferase, ATP luminescence, 8 min; Potency, µM (titrated, usually from 38.3 µM), without a hit: at the highest dose activity change, negative = inhibition, hits mostly inhibitors; hit rate 0.28% among 200,000; also: nearly all actives have a fitted effect of over 60% in size
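Compounds were added to a substrate mix at pH 7.2 (50 mM imidazole, 10 uM ATP, within the enzyme's linear range), followed by Kinase-Glo detection reagent; luminescence was measured after 8 minutes at ambient temperature.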
Tau fibril ThT = inhibitors of human tau fibril formation, thioflavin T binding | hit rate 2.1% among 270,000 | recombinant tau K18 P301L (four-repeat tau fragment), heparin-induced fibrillization, ThT fluorescence | Potency, µM (highest dose often 57.4 µM), without a hit: at the highest dose activity, negative = inhibition, actives largely listed as inhibitors | P10636; also: nearly all actives have a fitted effect of over 55% in size
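Heparin-induced fibrillization of the P301L-mutant K18 repeat-domain fragment of human tau was followed by ThT binding in quantitative high-throughput format.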
NPSR antagonist = neuropeptide S receptor (human) antagonism, cAMP. Q6W5P4. CHO-NPSR cells, cAMP TR-FRET, antagonist mode. Potency, µM (titrated, usually from 38.3 µM), without a hit: at the top dose activity change, negative = inhibition, hits mostly inhibitors. hit rate 1% among 220,000. AID 1461; also: nearly all actives have a fitted effect of over 50% in size
Target sequence (Q6W5P4 whole entry, looked up): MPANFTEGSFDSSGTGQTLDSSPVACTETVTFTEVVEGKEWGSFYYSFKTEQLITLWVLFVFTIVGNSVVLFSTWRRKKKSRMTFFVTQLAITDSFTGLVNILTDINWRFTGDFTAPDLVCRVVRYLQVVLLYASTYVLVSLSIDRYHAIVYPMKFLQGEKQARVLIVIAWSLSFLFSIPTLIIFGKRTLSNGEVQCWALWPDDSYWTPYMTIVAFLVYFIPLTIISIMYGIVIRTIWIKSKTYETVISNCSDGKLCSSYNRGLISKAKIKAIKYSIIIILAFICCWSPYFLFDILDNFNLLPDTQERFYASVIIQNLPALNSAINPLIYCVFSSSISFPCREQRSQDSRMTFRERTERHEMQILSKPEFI
* = called active by the depositor; ? = inconclusive; / = no result shown; ! = not active in a repeat; [ ] = another dose, or the depositor's remark. In the library only some 3.3% were active in any assay of this set; here they are far more common. Calls follow the shape of the dose curve; as a rule, active = well fitted curve in the direction sought with a large enough effect; inconclusive = small, poorly fitted or top-dose-only effect, or another doubt; inactive = no such curve, though single readings can be large; an effect the other way counts as inactive or inconclusive. % is scaled to controls: 0 for no effect and ±100 for the full control effect; potency is read from the fitted curve at half-maximal effect.

SMILES	Tau fibril FP	Tau fluor cs	KinaseGlo FLuc	Tau fibril ThT	NPSR antagonist
CCOC(=O)C1CCN(Cc2ccc(O)c3ncccc23)CC1	-4%	-30%	-1%	?	2.5µM*
COc1ccc(/C=C\c2onc(C)c2S(=O)(=O)N2CCC(C(=O)Nc3cccc(Cl)c3)CC2)cc1	14µM*	-20%	/	14%	/
COc1c(C)cccc1C(=O)NC(=S)Nc1cccc2nsnc12	?	-27%	8%	25µM*	7.9µM*
Cc1nc(Nc2ccc(Cl)c(Cl)c2)sc1C(=O)Nc1ccccc1	5%	11µM*[quencher]	-1%	?	?
CCc1cc(/C(Cc2ccc3ccccc3n2)=N\O)c(O)cc1O	-9%	22µM*[quencher]	-6%	-14%	?
COc1ccc(Nc2nc(-c3ccc(OC)cc3)cs2)cc1	6%	?	1%	?	4%
Cc1cccc(-c2nc3c4ccccc4nc(N4CCN(c5cccc(Cl)c5)CC4)n3n2)c1	0%	-3%	/	15%	/
COc1ccc(C(=O)O/N=C(\C)c2nccs2)cc1	-8%	-12%	13µM*	-16%	-9%
FC(F)(F)C(Oc1nc(NC2CCCCC2)nc(N2CCOCC2)n1)C(F)(F)F	-6%	-14%	1%	-16%	10µM*
CC(C)NC(=O)c1ccc(CSc2nc3ccncc3n2Cc2cccc(F)c2)cc1	-3%	-3%	/	6%	/
Cc1c(N=Cc2nc3ccccc3n2C)c(=O)n(-c2ccccc2)n1C	-6%	1%	11µM*	-12%	1%[46.1 µM]
CC(=O)c1ccc(N2CCN(c3ncnc4c3c(-c3ccccc3)cn4-c3ccc(Cl)cc3)CC2)cc1	-4%	-9%	/	-17%	/
Cc1c(C#N)c(O)n(C)c(=O)c1N=Nc1ccc(S(N)(=O)=O)cc1	1%	-10%	3%	4µM*	-25%
CCOc1ccc(NC(=S)N(CCc2c(C)[nH]c3ccc(C)cc23)Cc2ccco2)cc1	0%	?	0%	?	-27%
Cc1ccc(S(=O)(=O)c2c(N)n(/N=C/c3ccco3)c3nc4ccccc4nc23)cc1	?	?	-4%	?	-30%[46.1 µM]
CCn1c2ccccc2c2cc(/C=N/NC(=O)c3cc(O)cc(O)c3)ccc21	-2%	-5%	-9%	-5%	47%
O=C(Nc1cccc(Cl)c1)Nc1cc(S(=O)(=O)N2CCOCC2)ccc1N1CCCC1	-2%	14µM*[quencher]	2%	-1%	2%
Nc1cccc(Oc2c(F)c(F)c(Oc3cccc(N)c3)c(F)c2F)c1	?	6.3µM*[quencher]	/	?	-42%
Cc1cccc(C(=O)n2nc(-c3cccnc3)nc2NCc2ccccc2)c1	-2%	?	/	?	/
O=C1C2C3C=CC(CO)(O3)C2C(=O)N1c1ccccc1-c1ccccc1 (stereo unspecified)	-7%	-11%	0%	?	6.3µM*
COC(=O)C1=C(C)NC(=O)/C1=C\c1cc(C)n(-c2cc(C)cc(C)c2)c1C	1%	?	17%	20µM*	-4%[46.1 µM]
Cc1nc(NCc2ccco2)c2c(C)c(C)sc2n1	-4%	-9%	-3%	-9%	-9%[46.1 µM]
CNc1cccccc1=S	?	-29%	5%	13µM*	?
O=C(Nc1cccc(C(F)(F)F)c1)C1CCN(S(=O)(=O)c2cccc3nsnc23)CC1	?	?	/	-15%	/
COc1ccc(-c2cnnc(N/N=C/c3ccc(O)cc3)n2)cc1	1%	?	-3%	?	8%
SMILES	Tau fibril FP	Tau fluor cs	KinaseGlo FLuc	Tau fibril ThT	NPSR antagonist
CC(=O)Oc1c(C)cc(O)c2ccccc12	?	?	0%	25µM*	10%[46.1 µM]
O=c1[nH]c2ccc(Br)cc2c(-c2ccccc2)c1CN1CCOCC1	?	-18%	15%	22µM*	1%[46.1 µM]
CC(NC(=O)Cn1c(-c2cccs2)cc2cc(F)ccc21)c1ccccc1 (stereo unspecified)	1%	-13%	/	2%	/
Cc1ccc(OCC(=O)Nc2cccc(-c3nc4ccccc4s3)c2)cc1	-7%	?	/	?	/
C[C@@]12CCC=C[C@H]1[C@H](c1ccc(C(F)(F)F)cc1)N(Cc1ccccc1)C2=O	3%	6%	/	5%	-54%
O=S(=O)(c1cccs1)N1CN(Cc2ccco2)c2nc3ccccc3nc21	?	?	/	22µM*	16%[7.67 µM]
Cc1ccccc1-c1ccc(Nc2ccc(N3CCOCC3)cc2)nn1	8%	?	-26%	14µM*	?
c1csc(CNc2ncncc2-c2ccc3c(c2)OCO3)c1	2%	2%	-7%	9%	/
CCCCCCC(C)OC(=O)c1ccccc1C(=O)O (stereo unspecified)	-10%	-13%	/	-9%	-11%
Cc1c(O)ccc(/C(Cc2ccc3ccccc3n2)=N\N)c1O	9%	11µM*[quencher]	/	7.1µM*	38%
Cc1cc2cc(C(c3nnnn3Cc3ccco3)N3CCCCC3)c(=O)[nH]c2cc1C (stereo unspecified)	8%	-21%	-2%	?	-7%[46.1 µM]
CC(=O)Oc1ccc(N2C(=O)C3C4C=CC(CO)(O4)C3C2=O)cc1 (stereo unspecified)	-5%	-16%	-2%	-18%	-12%[46.1 µM]
Cc1ccc(NC(=O)CSc2nc3nccnc3c(=O)n2CCc2c[nH]c3ccccc23)cc1C	?	-11%	/	0%	/
CCOC(=O)c1cc(C)n(CC2CCC(C(=O)Nc3ccc(OCC)cc3)CC2)c1C (stereo unspecified)	17%	-4%	/	-1%	/
CCC(=O)Nc1nnc2n1CCS2	-3%	8%	/	9%	/
Clc1cccc(N/N=C/c2ccc(N3CCOCC3)s2)c1	?	16µM*[quencher]	1%	13µM*	-25%
COc1ccccc1C(=O)n1nc(-c2ccccc2)nc1NCc1ccc(Cl)cc1	?	-19%	/	3%	/
Cn1cccc1C(=O)C(=O)Nc1cc(Cl)cc(Cl)c1	-4%	1%	11µM*	9%	-14%[46.1 µM]
CC1=CN2C(=N)/C(=C/c3ccco3)C(=O)N=C2S1	6%	-8%	-23%	?	-24%
Cc1nc(N)sc1-c1csc(N(C)c2ccc(O)cc2)n1	?	?	6%	16µM*	-29%[46.1 µM]
O=C(O)c1cccc(Nc2cc(Cl)c3nonc3c2[N+](=O)[O-])c1	2%	?	-1%	3.5µM*	5%

Assay outcomes deposited in PubChem by National Center for Advancing Translational Sciences (NCATS).
